Laboratory results: ChEMBL document CHEMBL1157539, “Thousands of chemical starting points for antimalarial lead identification” (Nature, 2010)

Key:
Type in all cases: functional
Plasmodium falciparum [1] = test: GSK_TCMDC: Inhibition of Plasmodium falciparum 3D7 in whole red blood cells, using parasite LDH activity as an index of growth. Test compounds present at 2uM
Plasmodium falciparum [2] = test: GSK_TCMDC: Inhibition of Plasmodium falciparum Dd2 in whole red blood cells, using parasite LDH activity as an index of growth. Test compounds present at 2uM
HepG2 = test: GSK_TCMDC: Percent inhibition of human HepG2 cell line. Test compounds present at 10uM.

Row | SMILES | Inhibition (Plasmodium falciparum [1]) | Inhibition (Plasmodium falciparum [2]) | Inhibition (HepG2)
1 | CCC(C)C#Cc1c(C)nc(N)nc1N (stereo unspecified) | 96% | 0% | 53%
2 | CN/C(=C\[N+](=O)[O-])NCCSCc1cc(C)c(CN(C)C)s1 | 98% | 96% | 48%
3 | O=C(O)C(F)(F)F.c1cc(CN2CCCCC2)cc(-c2cccc(-c3nc4ccccc4[nH]3)c2)c1 | 100% | 37% | 39%
4 | Cc1cccn2c(=O)c3cc(C(=O)NCCc4ccccc4)c(=N)n(CCCOC(C)C)c3nc12 | 100% | 40% | 19%
5 | Nc1ccc2nc(C=Cc3ccccc3)[nH]c2c1 | 92% | 89% | 7%
6 | COc1cccc2c(NN=Cc3ccccc3Cl)cc(C)nc12 | 100% | 100% | 22%
7 | FC(F)(F)c1ccc2[nH]ccc(=NN=Cc3ccccc3)c2c1 | 92% | 2% | 7%
8 | CN(C)CCOc1cccc(-c2cnc(N)c(-c3nc4cc(S(C)(=O)=O)ccc4[nH]3)c2)c1.O=C(O)C(F)(F)F | 100% | 82% | 39%
9 | Cc1cc(Oc2ccc(-n3ccnc3)cc2)nc(N2CCN(CCCN3CCCC3)CC2)n1.O=C(O)C(F)(F)F | 90% | 7% | 5%
10 | NCCNc1ccc([N+](=O)[O-])cc1C(=O)Nc1cccc(C(F)(F)F)c1 | 94% | 33% | 1%
11 | CCCCOP(=O)(COc1ccc(CCN(CC(O)COc2cccc3[nH]c4ccccc4c23)CC(O)COc2cccc3[nH]c4ccccc4c23)cc1)C1CCCCC1 (stereo unspecified) | 89% | 92% | 7%
12 | CCCCCCOc1ccc(C(=O)NCCCC2CCN(CCCCCNC(=O)C=Cc3ccc(Cl)c(Cl)c3)CC2)cc1 | 94% | 25% | 22%
13 | COc1ccc2nccc(N3CCC(CCNCc4ccc5c(n4)NC(=O)CO5)CC3)c2c1.Cl | 100% | 50% | 22%
14 | Cc1ccc(-c2csc(C)n2)c(C)c1 | 98% | 0% | 12%
15 | Cc1cccc2nc(-c3ccc(-c4ccc(NC(=O)CN5CCN(C)CC5)cc4)s3)[nH]c12 | 95% | 86% | 56%
16 | O=C(Nc1cccc(N2CCC(NCCCn3ccnc3)CC2)c1)c1cccc(C(F)(F)F)c1 | 100% | 2% | 8%
17 | CCCCCCCC/C=C\CCCCCCCC(=O)NCc1ccc(O)c(OC)c1 [OLVANIL] | 96% | 93% | 0%
18 | Cl.O=S(=O)(NCCCN1CCOCC1)c1ccc2nccc(Nc3ccc(Oc4ccccc4)cc3)c2c1 | 95% | 92% | 1%
19 | Cc1cc(N[C@@H](CC(C)C)C(=O)Nc2ccccc2)nc(NCCc2ccccc2)n1.O=C(O)C(F)(F)F | 100% | 87% | 0%
20 | CC(C)(C)c1ccc(N2C(N)=NC(N)=NC2(C)C)cc1Cl.Cl | 94% | 3% | 51%
21 | COc1cc(-c2nc(-c3ccncc3)c(-c3ccc4c(c3)CCC4=NO)[nH]2)ccc1OCCN1CCCCC1.Cl | 100% | 80% | 75%

Row | SMILES | Inhibition (Plasmodium falciparum [1]) | Inhibition (Plasmodium falciparum [2]) | Inhibition (HepG2)
22 | O=S(=O)(c1ccc(Cl)cc1Cl)N1CCCCC(c2ccc(C(F)(F)F)cc2)=N1 | 100% | 99% | 10%
23 | N=C(N)NCCCN(Cc1ccccc1)c1ccc(Cl)cc1.O=S(=O)(O)O | 100% | 98% | 0%
24 | CC(C)CNCc1ccc(-c2ccc(CN(CCCN3CCN(C)CC3)C(=O)CCC3CCCC3)cc2)cc1.O=C(O)C(F)(F)F | 96% | 87% | 50%
25 | O=c1cc(NCCCCNCc2cccc(C(F)(F)F)c2)[nH]c2ccccc12 | 94% | 34% | 13%
26 | Cc1nc2nc(N)nc(N)c2c(C)c1Cc1ccc(C(N)=O)cc1.Cl | 97% | 0% | 55%
27 | COc1ccc2nccc([C@@H](O)CN3CCC(NCc4ccc5c(c4)NC(=O)CS5)CC3)c2c1.O=C(O)C(=O)O | 100% | 36% | 0%
28 | CC(C)(C)[C@@H](Nc1ccc(C#N)c2ccccc12)C(=O)NC1(Cc2ccc(O)c(Br)c2)CCCC1 | 84% | 16% | 2%
29 | Cc1cc(C(=O)Nc2ccc3c(c2)CCN3C2CCN(Cc3ccc(O)cc3)C2)no1 (stereo unspecified) | 95% | 86% | 3%
30 | CCCn1c(=N)c(C(=O)NCCc2ccccc2)cc2c(=O)n3cccc(C)c3nc21 | 100% | 64% | 8%
31 | CC(=O)Nc1ccc(C(=O)Nc2ccc(-c3cccc(-c4nc5cccc(C)c5[nH]4)c3)cc2)cn1 | 99% | 74% | 36%
32 | CCN1CCC(NCc2ccc(-c3ccc(Cl)s3)cc2)CC1 | 96% | 23% | 42%
33 | Fc1ccc2[nH]c(-c3ccc(-c4cccc(CN5CCC(CCN6CCCCC6)CC5)c4)cc3)nc2c1.O=C(O)C(F)(F)F | 100% | 100% | 96%
34 | CCCCCCN1CCN(Cc2cccc(NC(=O)c3cccc(OCC)c3)c2)CC1.O=C(O)C(F)(F)F | 85% | 48% | 65%
35 | COc1cccc(C(NC(=O)c2ccccc2)c2ccc3cccnc3c2O)c1 (stereo unspecified) | 89% | 41% | 52%
36 | COc1cc2nccc(Nc3ccc4c(cnn4Cc4cccc(F)c4)c3)c2cc1OC.Cl | 100% | 99% | 29%
37 | Cc1ccc(C)c(Cn2ccc3nc(Cl)nc(Cl)c32)c1 | 95% | 68% | 0%
38 | Cc1cc(N2CCC(NS(=O)(=O)c3ccc(F)cc3)CC2)nc(Nc2cccc(C#N)c2)n1.O=C(O)C(F)(F)F | 97% | 65% | 20%
39 | COc1cc(Nc2nccc(N3CCC(NC(=O)Nc4cccc(C(C)=O)c4)C3)n2)cc(OC)c1OC (stereo unspecified) | 91% | 34% | 8%
40 | CC1CCN(CCCNc2ccc(C(=O)Nc3ccc(C(F)(F)F)cc3)cc2[N+](=O)[O-])CC1 | 100% | 100% | 62%
41 | O=C(O)C(F)(F)F.OC1CCCN(Cc2cccc(-c3ccc(-c4nc5cc(C(F)(F)F)ccc5[nH]4)cc3)c2)C1 (stereo unspecified) | 100% | 91% | 27%
42 | CCn1cc(CN2C(=O)C(c3ccccc3)(c3ccccc3)N=C2N)cn1.O=CO | 95% | 60% | 7%

Row | SMILES | Inhibition (Plasmodium falciparum [1]) | Inhibition (Plasmodium falciparum [2]) | Inhibition (HepG2)
43 | CCN(CC)c1ccc(C(c2ccc(N(CC)CC)cc2)c2ccc([N+](=O)[O-])cc2)cc1 | 82% | 63% | 20%
44 | Cc1ccc(CN2CCCN(Cc3ccc(C(=O)Nc4ccc(Cl)cc4)cc3)CC2)s1.O=C(O)C(F)(F)F | 85% | 5% | 53%
45 | CCCc1cc(Cc2cnc(N)nc2N)cc(OCCCCCC(=O)O)c1OC.Cl | 95% | 2% | 8%
46 | Cc1ccccc1C1CCN(C2CCC(NC(=O)c3cc(-c4ccccc4)oc3C)CC2)CC1 (stereo unspecified) | 100% | 32% | 46%
47 | Cc1ccc(NC(=O)NC2CCN(c3ccnc4cc(Cl)ccc34)C2)cc1.O=C(O)C(F)(F)F (stereo unspecified) | 100% | 96% | 19%
48 | COc1ccc2nc3cc(Cl)ccc3c(NCc3ccccc3)c2c1.Cl | 100% | 50% | 8%
49 | O=C(O)C(F)(F)F.OC1(Cc2ccccc2)CCN(Cc2cccc(-c3c[nH]c4nc(NC5CCCC5)ncc34)c2)CC1 | 96% | 35% | 45%
50 | COc1ccc(-c2ccc(NC(=O)c3cccc(Cl)c3)cc2)cc1CN1CCCN(C)CC1.O=C(O)C(F)(F)F | 95% | 50% | 48%
51 | COc1ccc(-c2ccc(NC(=O)c3cccc(C#N)c3)cc2)cc1CN1CCC(O)CC1.O=C(O)C(F)(F)F | 100% | 84% | 21%
52 | O=C(Cn1c(SCc2cccc(F)c2F)cc(=O)c2ccccc21)N(Cc1ccc(-c2ccc(C(F)(F)F)cc2)cc1)C1CCN(CCO)CC1 | 89% | 81% | 50%
53 | Cc1sc(CNCCCNc2cc(=O)c3ccccc3[nH]2)c(C(F)(F)F)c1C.Cl | 99% | 70% | 0%
54 | COC(=O)Nc1ccc(-c2ccc(C(=O)NC3CCN(C[C@H](O)c4ccnc5ccc(OC)cc45)CC3)cc2)c(C)c1 | 100% | 97% | 32%
55 | COc1c(C2CCN(CCCCNC(=O)c3cc(-c4ccc(Cl)cc4)[nH]c3C)CC2)ccc2c1CCCC2 | 100% | 91% | 53%
56 | COc1cc(-c2nc3c4ccccc4c4ccccc4c3[nH]2)cc(OC)c1OC | 90% | 10% | 4%
57 | COc1cc2nc(NCCn3ccnc3C)nc(NCCc3ccccc3)c2cc1OC | 99% | 0% | 21%
58 | Cc1cc2nc(-c3ccc(SCC(=O)Nc4ccc5c(c4)OCCO5)nc3)[nH]c2cc1C | 85% | 6% | 17%
59 | Cc1cc(NC2CCN(Cc3ccccc3)CC2)nc(NCCCCc2ccccc2)n1 | 100% | 60% | 65%
60 | CN(C)CCNC(=O)NC1CN(c2ncnc3cc(-c4ccccc4)sc23)C1.O=C(O)C(F)(F)F | 100% | 39% | 7%
61 | CC1(C)CN2CCCC2c2cc(NC(=O)/C=C/c3ccccc3Cl)ccc21.Cl (stereo unspecified) | 88% | 76% | 20%
62 | Cc1[nH]c(C)c(-c2ccc(-c3cccc(C(F)(F)F)c3)nc2)c(=O)c1Br | 97% | 96% | 28%
